Holding throughout (assay type): functional
The subject of experiment [1] is Plasmodium falciparum. Briefly: GSK_TCMDC: Inhibition of Plasmodium falciparum 3D7 in whole red blood cells, using parasite LDH activity as an index of growth. Test compounds present at 2uM.
For experiment [2], the system named is Plasmodium falciparum. The experiment is described as follows: GSK_TCMDC: Inhibition of Plasmodium falciparum Dd2 in whole red blood cells, using parasite LDH activity as an index of growth. Test compounds present at 2uM.
The next experiment has as its system HepG2. Briefly: GSK_TCMDC: Percent inhibition of human HepG2 cell line. Test compounds present at 10uM.

What is called Inhibition is the relative decrease from the control value, in per cent. A higher Inhibition goes with a strong effect. As for `CCOc1c(C)cc(C(F)(F)F)cc1CNCCCNc1cc(=O)c2ccccc2[nH]1.Cl`, the Inhibition is on record as 97% in the experiment with Plasmodium falciparum [1], 1% with Plasmodium falciparum [2] and 0% in the experiment with HepG2.

Take `COc1ccc(Nc2nccc(N3CCC(NC(=O)c4cccc(NC(C)=O)c4)C3)n2)cc1` (stereo not drawn): the Inhibition worked out at 92% with Plasmodium falciparum [1], 84% with Plasmodium falciparum [2] and 0% with HepG2.

Consider `Cc1cccc2nc(-c3ccc(-c4ccc(NC(=O)Nc5ccsc5)cc4)s3)[nH]c12`, for which the Inhibition in the experiment on Plasmodium falciparum [1] worked out at 100%; in the experiment on Plasmodium falciparum [2], 88%; in the experiment with HepG2, 74%.

With `CCN(CC)CCCNc1nccc(N(C)c2ccc(NC(=O)Nc3cc(C(F)(F)F)ccc3F)cc2)n1.O=C(O)C(F)(F)F`, the Inhibition in the experiment with Plasmodium falciparum [1] was 94%; in the experiment on Plasmodium falciparum [2], 19%; in the experiment with HepG2, 96%.

As to `N=C(N)NN=CC(=O)Nc1ccc(Cl)cc1.O=S(=O)(O)O`, the results for the Inhibition in the experiment on Plasmodium falciparum [1], in the experiment on Plasmodium falciparum [2] and with HepG2 were 100%, 2% and 5%, respectively.

For `COc1cccc(-c2cnc(N)c(-c3nc4cc(Cl)c(F)cc4[nH]3)c2)c1`, the Inhibition came out at 100% with Plasmodium falciparum [1], 26% in the experiment with Plasmodium falciparum [2] and 37% in the experiment with HepG2.

Consider `COc1cc2nc(Nc3ccc(C)cc3)nc(Nc3ccc(C)cc3)c2cc1OC.Cl`, for which the Inhibition in the experiment on Plasmodium falciparum [1] is 100%; in the experiment on Plasmodium falciparum [2], 100%; with HepG2, 99%.

On to `COc1cccc2cc(C(=O)N[C@@H](CC(C)C)C(=O)N[C@H](C=NN(C)C(=O)OC(C)(C)C)Cc3ccccc3)oc12`, for which the Inhibition is 99% with Plasmodium falciparum [1], 89% in the experiment on Plasmodium falciparum [2] and 5% in the experiment with HepG2.

For `Cc1nc(N)nc(N)c1-c1cccc(Cl)c1`, the Inhibition with Plasmodium falciparum [1] came to 88%; in the experiment on Plasmodium falciparum [2], 0%; in the experiment on HepG2, 60%.

As for `COc1ccc(-c2nc3ccc(C)nc3nc2-c2ccc(OC)cc2)cc1`, the Inhibition came to 91% in the experiment on Plasmodium falciparum [1], 0% in the experiment with Plasmodium falciparum [2] and 4% in the experiment on HepG2.

For `Cc1ccc(CNc2cc(C(F)(F)F)nc(-c3ccc(S(C)(=O)=O)cc3)n2)cc1`, the Inhibition in the experiment with Plasmodium falciparum [1] is 89%; with Plasmodium falciparum [2] it was 72%; in the experiment on HepG2, 2%.

The values above are taken from ChEMBL document CHEMBL1157539, “Thousands of chemical starting points for antimalarial lead identification” (Nature, 2010).
